The source made the active and inactive calls. Rule for the calls: active = hit-call score of the fitted dose curve at least 0.9, where 1 is the maximum; inactive = score below 0.9.
The compounds below were run against human PKD2 (PRKD2) CAMK Kinase, PRKD2 (gene 25865) (UniProt Q9BZL6) (assay: ERF_KP_ENZ_hPKD2: Eurofins (ERF) Enzymatic Radiometric [10 uM ATP] KinaseProfiler LeadHunter Assay for human PKD2 (PRKD2) CAMK Kinase).
human PKD2 (PRKD2) CAMK Kinase, PRKD2 (gene 25865), sequence (Q9BZL6 whole entry, looked up): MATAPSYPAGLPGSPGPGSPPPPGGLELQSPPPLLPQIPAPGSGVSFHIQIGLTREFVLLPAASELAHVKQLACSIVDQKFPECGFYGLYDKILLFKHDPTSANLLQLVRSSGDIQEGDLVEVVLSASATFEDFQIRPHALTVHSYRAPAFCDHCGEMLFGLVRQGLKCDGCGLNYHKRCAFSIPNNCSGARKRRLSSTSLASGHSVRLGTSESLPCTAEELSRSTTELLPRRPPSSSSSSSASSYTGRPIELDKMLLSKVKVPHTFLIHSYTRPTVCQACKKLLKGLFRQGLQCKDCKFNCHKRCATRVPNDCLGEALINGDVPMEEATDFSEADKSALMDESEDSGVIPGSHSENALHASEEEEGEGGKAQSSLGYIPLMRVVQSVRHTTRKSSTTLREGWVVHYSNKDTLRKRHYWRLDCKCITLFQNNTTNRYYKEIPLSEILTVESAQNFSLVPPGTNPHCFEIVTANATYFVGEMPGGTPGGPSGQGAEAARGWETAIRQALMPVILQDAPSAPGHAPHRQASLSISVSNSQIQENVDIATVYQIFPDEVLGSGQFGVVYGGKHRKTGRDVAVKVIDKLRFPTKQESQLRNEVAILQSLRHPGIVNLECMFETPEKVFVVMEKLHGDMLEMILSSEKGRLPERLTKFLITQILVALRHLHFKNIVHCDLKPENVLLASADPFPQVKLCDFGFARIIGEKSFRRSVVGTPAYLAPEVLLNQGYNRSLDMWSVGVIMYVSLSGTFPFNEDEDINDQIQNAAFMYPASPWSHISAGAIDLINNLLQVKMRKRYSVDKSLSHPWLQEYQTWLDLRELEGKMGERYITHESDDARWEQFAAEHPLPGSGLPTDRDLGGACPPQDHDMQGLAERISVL
Protocol: ERF_KP_ENZ_hPKD2 is a biochemical, single-readout assay that uses extracted gene-proteins in a cell-free assay. Measurements were taken 0.66 hour after chemical dosing in a 96-well plate. See PKD2 Human Protein Ser/Thr Kinase Enzymatic Radiometric Assay [10 uM ATP], KinaseProfiler.ERF_KP_ENZ_hPKD2 is an assay component calculated from the ERF_KP_ENZ_hPKD2 assay. It is designed to measure enzyme activity using a type of enzyme reporter as detected by scintillation counting with radiometry technology.Data from the assay component ERF_KP_ENZ_hPKD2 was analyzed at the assay endpoint, ERF_KP_ENZ_hPKD2, in the positive analysis fitting direction relative to DMSO as the negative control and baseline of activity. Using a type of enzyme reporter, loss-of-signal activity can be used to understand changes in enzymatic activity as they relate to gene PRKD2. To generalize the intended target to other relatable targets, this assay endpoint is annotated to the kinase intended target family, where the subfamily is serine/threonine kinase.
PKD2 (h) is incubated with 20 mM HEPES pH 7.4, 0.03% Triton X-100, 30 uM […], 10 mM MgAcetate and [gamma-33P]-ATP (specific activity and concentration as required). The reaction is initiated by the addition of the Mg/ATP mix. After incubation for 40 minutes at room temperature, the reaction is stopped by the addition of phosphoric acid to a concentration of 0.5%. […]
With `O=C(/C=C/c1ccc(O)cc1)CC(=O)/C=C/c1ccc(O)cc1` the AC50 was 0.3 nM (active).
